Data on one sequence can be found in publication PMC7862700, “An all-to-all approach to the identification of sequence-specific readers for epigenetic DNA modifications on cytosine”.

What all share (assay): DAPPL (digital affinity profiling via proximity ligation, sequencing); 10 mM Tris-HCl pH 7.5, 50 mM NaCl, 1 mM DTT, 4% glycerol, room temperature, 30 min; GST-TFs on glutathione beads, 16-mer random dsDNA library, 0.1% formaldehyde crosslink after washing; high values mean tight binding
One test addresses T1, FEV (Homo sapiens, UniProt Q99581 1-238).
T1 sequence: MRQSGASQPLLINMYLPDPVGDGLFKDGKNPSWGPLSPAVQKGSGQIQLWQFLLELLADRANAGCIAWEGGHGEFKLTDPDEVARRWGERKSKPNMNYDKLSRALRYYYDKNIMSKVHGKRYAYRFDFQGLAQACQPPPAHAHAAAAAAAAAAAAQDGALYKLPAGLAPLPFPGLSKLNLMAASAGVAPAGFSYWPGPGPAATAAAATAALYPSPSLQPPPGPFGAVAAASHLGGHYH
Particulars: protein: recombinant; tags: N-terminal GST; dsDNA, one strand shown. A digest of the protocol: (§1)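 Yeast served to express human transcription factors as GST fusions, which were then captured on glutathione beads and labelled with DNA barcodes. Pooled with a tag-only sample, they were incubated with 200 nmole of a 16-mer random double-stranded DNA library for 30 min at room temperature in Tris/NaCl/DTT/glycerol buffer, washed, crosslinked with 0.1% formaldehyde, ligated by proximity, amplified by PCR and sequenced. Dividing each hexamer's read frequency for a factor by its frequency for the tag-only sample gives the binding signal.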

In a further test the target is ETV5 (Homo sapiens, UniProt P41161 1-510). Conditions: protein: recombinant; tags: N-terminal GST; dsDNA, one strand shown. A digest of the protocol: as §1
ETV5, sequence (P41161 whole entry): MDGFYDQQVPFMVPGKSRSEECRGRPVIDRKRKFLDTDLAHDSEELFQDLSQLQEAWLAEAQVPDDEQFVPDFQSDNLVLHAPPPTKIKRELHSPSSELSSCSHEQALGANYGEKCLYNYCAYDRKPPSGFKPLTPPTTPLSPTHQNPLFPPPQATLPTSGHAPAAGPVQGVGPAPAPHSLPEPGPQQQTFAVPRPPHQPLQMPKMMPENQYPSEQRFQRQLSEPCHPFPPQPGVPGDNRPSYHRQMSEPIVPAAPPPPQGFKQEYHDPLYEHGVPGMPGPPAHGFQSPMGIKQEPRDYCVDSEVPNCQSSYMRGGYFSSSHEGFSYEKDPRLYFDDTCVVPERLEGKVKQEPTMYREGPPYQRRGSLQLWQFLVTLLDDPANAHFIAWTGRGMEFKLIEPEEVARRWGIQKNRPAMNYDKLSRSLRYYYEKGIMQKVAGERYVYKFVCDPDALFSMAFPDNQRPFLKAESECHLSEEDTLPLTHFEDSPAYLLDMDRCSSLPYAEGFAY
Another test addresses HSF1 (Homo sapiens, UniProt Q00613 1-529). Conditions: protein: recombinant; tags: N-terminal GST; chain copies: 3; dsDNA, one strand shown. A digest of the protocol: as §1
The next test deals with T2, SPIC (Homo sapiens, UniProt Q8N5J4 1-248).
T2 sequence: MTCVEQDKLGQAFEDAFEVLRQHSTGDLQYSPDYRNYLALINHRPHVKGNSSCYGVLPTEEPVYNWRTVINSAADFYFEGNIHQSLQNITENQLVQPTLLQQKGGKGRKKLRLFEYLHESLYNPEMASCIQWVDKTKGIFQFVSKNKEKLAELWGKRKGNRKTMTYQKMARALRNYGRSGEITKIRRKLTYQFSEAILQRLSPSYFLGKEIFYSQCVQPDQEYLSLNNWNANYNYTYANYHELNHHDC
Conditions: protein: recombinant; tags: N-terminal GST; dsDNA, one strand shown. A digest of the protocol:
as §1

The target in a further test is ELF4 (Homo sapiens, UniProt Q99607 1-663). Particulars: protein: recombinant; tags: N-terminal GST; dsDNA, one strand shown. A digest of the protocol:
as §1

The target of a further test is T3, ELK4 (Homo sapiens, UniProt P28324-2 1-405).
T3 sequence: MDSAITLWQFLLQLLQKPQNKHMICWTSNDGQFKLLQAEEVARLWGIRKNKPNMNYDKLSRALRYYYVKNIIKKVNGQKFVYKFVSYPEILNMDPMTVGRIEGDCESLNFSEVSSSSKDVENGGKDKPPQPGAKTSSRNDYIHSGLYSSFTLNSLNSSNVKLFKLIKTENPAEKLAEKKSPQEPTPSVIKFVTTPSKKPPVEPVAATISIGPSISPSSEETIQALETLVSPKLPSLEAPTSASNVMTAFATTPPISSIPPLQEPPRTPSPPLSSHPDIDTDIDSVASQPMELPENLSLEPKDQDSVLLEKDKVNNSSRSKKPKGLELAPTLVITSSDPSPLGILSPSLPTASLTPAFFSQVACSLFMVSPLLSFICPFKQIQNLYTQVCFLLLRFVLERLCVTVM
Conditions: protein: recombinant; tags: N-terminal GST; dsDNA, one strand shown. A digest of the protocol:
as §1

The next test has as its target T4, ETV2 (Homo sapiens, UniProt O00321 1-342).
T4 sequence: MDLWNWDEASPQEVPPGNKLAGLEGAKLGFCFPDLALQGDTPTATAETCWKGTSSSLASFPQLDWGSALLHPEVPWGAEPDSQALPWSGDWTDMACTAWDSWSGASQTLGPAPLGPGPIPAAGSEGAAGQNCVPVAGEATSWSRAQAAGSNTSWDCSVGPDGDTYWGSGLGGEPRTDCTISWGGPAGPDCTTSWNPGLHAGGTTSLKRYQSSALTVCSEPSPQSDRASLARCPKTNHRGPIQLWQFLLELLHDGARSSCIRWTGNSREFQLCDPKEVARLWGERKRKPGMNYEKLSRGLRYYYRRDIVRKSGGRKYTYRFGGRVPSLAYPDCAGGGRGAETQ
Conditions: protein: recombinant; tags: N-terminal GST; dsDNA, one strand shown. A digest of the protocol: as §1

Another test deals with T5, ELF3 (Homo sapiens, UniProt P78545 1-371).
T5 sequence: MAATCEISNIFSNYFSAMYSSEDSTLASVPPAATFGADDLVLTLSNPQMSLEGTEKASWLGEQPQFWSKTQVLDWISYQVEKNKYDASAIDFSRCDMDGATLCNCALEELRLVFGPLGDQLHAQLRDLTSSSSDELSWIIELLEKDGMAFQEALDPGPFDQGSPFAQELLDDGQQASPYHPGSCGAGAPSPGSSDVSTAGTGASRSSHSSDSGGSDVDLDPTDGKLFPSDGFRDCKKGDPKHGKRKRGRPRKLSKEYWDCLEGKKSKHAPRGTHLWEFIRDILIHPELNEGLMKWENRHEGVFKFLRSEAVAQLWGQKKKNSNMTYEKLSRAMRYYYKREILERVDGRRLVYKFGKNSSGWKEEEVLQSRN
Particulars: protein: recombinant; tags: N-terminal GST; dsDNA, one strand shown. A digest of the protocol: as §1

The target in another test is CRX (Homo sapiens, UniProt O43186 1-299). Conditions: protein: recombinant; tags: N-terminal GST; dsDNA, one strand shown. A digest of the protocol: as §1
CRX, sequence (O43186 whole entry): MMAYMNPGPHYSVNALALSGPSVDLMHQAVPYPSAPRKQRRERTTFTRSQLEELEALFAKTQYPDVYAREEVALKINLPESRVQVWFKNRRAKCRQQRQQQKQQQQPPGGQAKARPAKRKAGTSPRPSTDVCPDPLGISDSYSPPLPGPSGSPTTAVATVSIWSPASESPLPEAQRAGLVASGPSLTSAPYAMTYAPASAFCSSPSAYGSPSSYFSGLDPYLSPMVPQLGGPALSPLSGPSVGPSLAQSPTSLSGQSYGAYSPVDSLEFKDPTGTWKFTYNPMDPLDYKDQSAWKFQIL
Another test has as its target ETV1 (Homo sapiens, UniProt P50549 1-477). Conditions: protein: recombinant; tags: N-terminal GST; dsDNA, one strand shown. A digest of the protocol: as §1
The next test concerns the target T6, ERF (Homo sapiens, UniProt P50548 1-548).
T6 sequence: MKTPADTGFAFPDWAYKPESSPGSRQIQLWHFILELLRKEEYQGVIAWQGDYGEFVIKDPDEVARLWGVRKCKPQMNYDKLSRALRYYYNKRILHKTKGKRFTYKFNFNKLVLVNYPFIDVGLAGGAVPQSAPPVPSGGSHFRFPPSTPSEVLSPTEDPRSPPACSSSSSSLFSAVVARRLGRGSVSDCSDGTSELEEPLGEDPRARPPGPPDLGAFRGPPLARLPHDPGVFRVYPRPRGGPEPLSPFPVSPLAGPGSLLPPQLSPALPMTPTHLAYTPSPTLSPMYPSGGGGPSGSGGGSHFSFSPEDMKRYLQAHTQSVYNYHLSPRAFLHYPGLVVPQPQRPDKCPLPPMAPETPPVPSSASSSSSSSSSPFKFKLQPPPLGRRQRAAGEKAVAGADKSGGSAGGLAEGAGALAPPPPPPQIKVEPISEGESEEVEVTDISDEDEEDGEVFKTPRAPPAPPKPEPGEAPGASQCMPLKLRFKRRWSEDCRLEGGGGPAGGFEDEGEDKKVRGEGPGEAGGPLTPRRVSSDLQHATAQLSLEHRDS
Particulars: protein: recombinant; tags: N-terminal GST; dsDNA, one strand shown. A digest of the protocol:
as §1

The target in the next test is T7, ETV3L (Homo sapiens, UniProt Q6ZN32 1-361).
T7 sequence: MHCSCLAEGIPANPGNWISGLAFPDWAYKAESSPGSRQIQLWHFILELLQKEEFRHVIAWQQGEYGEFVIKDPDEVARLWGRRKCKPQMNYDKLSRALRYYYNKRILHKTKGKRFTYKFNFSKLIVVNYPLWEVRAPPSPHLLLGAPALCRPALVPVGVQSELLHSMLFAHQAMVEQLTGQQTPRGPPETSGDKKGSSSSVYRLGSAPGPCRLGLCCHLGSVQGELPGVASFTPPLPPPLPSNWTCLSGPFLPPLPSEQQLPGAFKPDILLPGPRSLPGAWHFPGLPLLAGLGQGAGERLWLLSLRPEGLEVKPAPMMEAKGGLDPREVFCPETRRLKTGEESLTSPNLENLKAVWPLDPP
Conditions: protein: recombinant; tags: N-terminal GST; dsDNA, one strand shown. A digest of the protocol:
as §1

The target of a further test is T8, ETS2 (Homo sapiens, UniProt P15036 1-469).
T8 sequence: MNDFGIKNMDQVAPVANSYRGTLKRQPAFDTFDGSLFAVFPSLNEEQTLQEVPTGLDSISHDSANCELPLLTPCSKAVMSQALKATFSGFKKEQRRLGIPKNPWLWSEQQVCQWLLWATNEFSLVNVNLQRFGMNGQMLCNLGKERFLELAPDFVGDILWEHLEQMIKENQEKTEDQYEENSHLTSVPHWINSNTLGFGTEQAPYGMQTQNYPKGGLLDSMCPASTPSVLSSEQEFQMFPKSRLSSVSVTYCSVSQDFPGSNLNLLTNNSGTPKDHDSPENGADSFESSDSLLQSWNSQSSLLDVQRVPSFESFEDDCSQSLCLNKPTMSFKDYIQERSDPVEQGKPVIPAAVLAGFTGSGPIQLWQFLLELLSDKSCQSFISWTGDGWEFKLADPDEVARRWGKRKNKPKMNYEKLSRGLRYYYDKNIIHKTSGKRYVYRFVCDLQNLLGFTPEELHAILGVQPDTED
Conditions: protein: recombinant; tags: N-terminal GST; dsDNA, one strand shown. In short, it runs like this:
as §1

Another test addresses T9, SPDEF (Homo sapiens, UniProt O95238 1-335).
T9 sequence: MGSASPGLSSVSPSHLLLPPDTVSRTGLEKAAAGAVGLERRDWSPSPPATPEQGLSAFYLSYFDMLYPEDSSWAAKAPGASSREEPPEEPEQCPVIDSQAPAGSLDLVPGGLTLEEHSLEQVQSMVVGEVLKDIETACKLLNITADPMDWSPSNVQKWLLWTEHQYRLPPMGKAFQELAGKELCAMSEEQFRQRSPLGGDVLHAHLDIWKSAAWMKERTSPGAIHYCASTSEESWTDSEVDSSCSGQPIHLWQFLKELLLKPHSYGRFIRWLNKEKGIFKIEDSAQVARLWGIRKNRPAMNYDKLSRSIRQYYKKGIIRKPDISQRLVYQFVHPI
Particulars: protein: recombinant; tags: N-terminal GST; dsDNA, one strand shown. In short, it runs like this: as §1

Another test addresses T10, ETV7 (Homo sapiens, UniProt Q9Y603 1-341).
T10 sequence: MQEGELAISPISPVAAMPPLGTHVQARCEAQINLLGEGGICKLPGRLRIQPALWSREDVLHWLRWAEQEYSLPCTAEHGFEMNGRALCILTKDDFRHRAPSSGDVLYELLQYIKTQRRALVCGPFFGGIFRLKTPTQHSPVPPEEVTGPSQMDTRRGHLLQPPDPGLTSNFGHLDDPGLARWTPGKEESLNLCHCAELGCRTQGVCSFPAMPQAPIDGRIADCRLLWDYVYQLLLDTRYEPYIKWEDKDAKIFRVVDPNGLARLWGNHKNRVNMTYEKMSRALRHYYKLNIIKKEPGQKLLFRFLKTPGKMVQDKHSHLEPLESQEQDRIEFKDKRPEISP
Particulars: protein: recombinant; tags: N-terminal GST; dsDNA, one strand shown. A digest of the protocol: as §1

The target of another test is T11, ELF5 (Homo sapiens, UniProt Q9UKW6-2 1-255).
T11 sequence: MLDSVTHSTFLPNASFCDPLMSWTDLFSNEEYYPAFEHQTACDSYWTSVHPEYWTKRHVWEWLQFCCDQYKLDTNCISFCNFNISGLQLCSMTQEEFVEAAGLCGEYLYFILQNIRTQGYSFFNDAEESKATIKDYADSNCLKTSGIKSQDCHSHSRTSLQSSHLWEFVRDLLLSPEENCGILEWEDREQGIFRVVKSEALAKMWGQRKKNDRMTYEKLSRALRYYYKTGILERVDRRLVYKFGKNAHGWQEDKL
Particulars: protein: recombinant; tags: N-terminal GST; dsDNA, one strand shown. In short, it runs like this:
as §1

The target in a further test is T12, ETV3 (Homo sapiens, UniProt P41162-2 1-143).
T12 sequence: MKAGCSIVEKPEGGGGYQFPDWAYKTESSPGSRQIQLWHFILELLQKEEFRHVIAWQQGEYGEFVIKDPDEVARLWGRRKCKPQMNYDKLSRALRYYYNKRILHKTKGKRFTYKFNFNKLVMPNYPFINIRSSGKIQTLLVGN
Particulars: protein: recombinant; tags: N-terminal GST; dsDNA, one strand shown. A digest of the protocol:
as §1

The next test concerns the target ETV6 (Homo sapiens, UniProt P41212 1-452). Particulars: protein: recombinant; tags: N-terminal GST; dsDNA, one strand shown. A digest of the protocol:
as §1

ELF4, sequence (Q99607 whole entry): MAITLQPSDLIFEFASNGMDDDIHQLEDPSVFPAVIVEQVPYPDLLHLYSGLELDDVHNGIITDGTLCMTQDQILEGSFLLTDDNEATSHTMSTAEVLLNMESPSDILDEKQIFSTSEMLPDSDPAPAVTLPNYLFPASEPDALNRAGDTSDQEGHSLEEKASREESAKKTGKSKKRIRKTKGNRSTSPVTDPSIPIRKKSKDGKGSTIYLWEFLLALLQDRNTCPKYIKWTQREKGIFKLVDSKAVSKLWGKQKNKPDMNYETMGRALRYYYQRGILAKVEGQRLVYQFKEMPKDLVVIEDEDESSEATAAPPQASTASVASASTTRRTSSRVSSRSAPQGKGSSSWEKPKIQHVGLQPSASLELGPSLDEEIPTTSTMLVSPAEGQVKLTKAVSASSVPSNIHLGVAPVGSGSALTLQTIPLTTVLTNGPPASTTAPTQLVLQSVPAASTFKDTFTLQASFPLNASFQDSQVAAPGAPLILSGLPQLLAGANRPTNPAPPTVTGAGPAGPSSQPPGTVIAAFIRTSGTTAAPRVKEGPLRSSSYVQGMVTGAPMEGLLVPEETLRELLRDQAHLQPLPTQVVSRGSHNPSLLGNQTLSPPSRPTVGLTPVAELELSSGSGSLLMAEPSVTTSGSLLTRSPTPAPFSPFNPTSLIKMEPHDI
ETV1, sequence (P50549 whole entry): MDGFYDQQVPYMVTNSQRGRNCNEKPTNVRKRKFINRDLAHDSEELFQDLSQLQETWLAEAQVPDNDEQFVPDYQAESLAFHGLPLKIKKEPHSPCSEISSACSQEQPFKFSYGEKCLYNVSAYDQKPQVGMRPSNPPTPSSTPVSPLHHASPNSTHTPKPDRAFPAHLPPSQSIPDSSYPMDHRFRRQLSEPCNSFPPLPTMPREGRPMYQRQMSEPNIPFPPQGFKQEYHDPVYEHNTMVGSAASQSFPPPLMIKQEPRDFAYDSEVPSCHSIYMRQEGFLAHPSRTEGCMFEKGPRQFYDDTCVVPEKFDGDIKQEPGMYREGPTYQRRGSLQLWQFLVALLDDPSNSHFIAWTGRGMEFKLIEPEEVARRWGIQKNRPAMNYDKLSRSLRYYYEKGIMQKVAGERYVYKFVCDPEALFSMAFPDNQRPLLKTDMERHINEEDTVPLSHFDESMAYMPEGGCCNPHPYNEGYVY
ETV6, sequence (P41212 whole entry): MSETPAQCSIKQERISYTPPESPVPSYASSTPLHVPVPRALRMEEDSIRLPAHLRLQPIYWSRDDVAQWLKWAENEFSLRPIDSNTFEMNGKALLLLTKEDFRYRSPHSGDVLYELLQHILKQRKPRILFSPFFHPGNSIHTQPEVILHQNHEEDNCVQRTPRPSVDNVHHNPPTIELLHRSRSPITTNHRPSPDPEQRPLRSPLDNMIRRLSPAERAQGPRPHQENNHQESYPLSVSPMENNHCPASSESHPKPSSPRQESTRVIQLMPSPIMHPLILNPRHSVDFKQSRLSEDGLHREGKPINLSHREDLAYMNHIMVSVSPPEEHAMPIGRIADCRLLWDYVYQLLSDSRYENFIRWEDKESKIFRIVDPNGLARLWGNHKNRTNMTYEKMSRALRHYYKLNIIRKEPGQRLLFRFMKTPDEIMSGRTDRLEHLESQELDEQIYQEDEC
HSF1, sequence (Q00613 whole entry): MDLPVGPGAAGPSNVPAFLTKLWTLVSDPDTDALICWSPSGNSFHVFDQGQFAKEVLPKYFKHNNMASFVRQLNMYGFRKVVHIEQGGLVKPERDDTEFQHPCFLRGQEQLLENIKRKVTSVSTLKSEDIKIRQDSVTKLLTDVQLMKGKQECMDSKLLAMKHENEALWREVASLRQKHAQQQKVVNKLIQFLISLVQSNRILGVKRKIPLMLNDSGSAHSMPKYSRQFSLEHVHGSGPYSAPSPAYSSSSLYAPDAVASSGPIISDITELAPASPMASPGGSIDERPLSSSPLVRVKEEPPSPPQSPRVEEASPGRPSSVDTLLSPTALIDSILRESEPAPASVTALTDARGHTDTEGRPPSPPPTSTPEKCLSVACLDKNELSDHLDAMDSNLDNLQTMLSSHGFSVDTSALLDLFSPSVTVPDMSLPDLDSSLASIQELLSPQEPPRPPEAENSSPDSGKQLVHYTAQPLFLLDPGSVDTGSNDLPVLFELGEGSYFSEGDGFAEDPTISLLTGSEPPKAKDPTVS

For the sequence TCGACA, the binding signal with FEV is 1.3 fold enrichment (6-mer frequency, TF over GST control); with ETV5, 1.32 fold enrichment (6-mer frequency, TF over GST control); in the test with HSF1, 1.38 fold enrichment (6-mer frequency, TF over GST control); with SPIC, 1.28 fold enrichment (6-mer frequency, TF over GST control); in the test with ELF4, 1.43 fold enrichment (6-mer frequency, TF over GST control); with ELK4, 1.42 fold enrichment (6-mer frequency, TF over GST control). Also, the binding signal with ETV2 was 1.19 fold enrichment (6-mer frequency, TF over GST control); in the test with ELF3, 1.23 fold enrichment (6-mer frequency, TF over GST control); in the test with CRX it was 1.19 fold enrichment (6-mer frequency, TF over GST control); in the test with ETV1 it was 1.4 fold enrichment (6-mer frequency, TF over GST control); in the test with ERF it was 1.35 fold enrichment (6-mer frequency, TF over GST control); in the test with ETV3L, 1.3 fold enrichment (6-mer frequency, TF over GST control). Further, the binding signal with ETS2 is 1.31 fold enrichment (6-mer frequency, TF over GST control); with SPDEF it was 1.23 fold enrichment (6-mer frequency, TF over GST control); with ETV7, 1.39 fold enrichment (6-mer frequency, TF over GST control); with ELF5, 1.27 fold enrichment (6-mer frequency, TF over GST control); in the test with ETV3 it was 1.4 fold enrichment (6-mer frequency, TF over GST control); with ETV6, 1.42 fold enrichment (6-mer frequency, TF over GST control).
